Data as given in the supplement of paper PMC3334620.
Whole data set: some 33,000 sequences, median “E-score (-0.5 to 0.5)” near -0.0034, cut for the highest 2% near 0.25. This excerpt belongs to a sample that is enriched for the highest values.

The sequences below were run against T1, Yap3 (UniProt P38749) (assay: PBM E-score (8-mer binding enrichment) (E-score (-0.5 to 0.5)); higher = stronger / more preferred TF binding). Conditions: protein concentration: 100 nM; construct: GST-full length.
T1 sequence: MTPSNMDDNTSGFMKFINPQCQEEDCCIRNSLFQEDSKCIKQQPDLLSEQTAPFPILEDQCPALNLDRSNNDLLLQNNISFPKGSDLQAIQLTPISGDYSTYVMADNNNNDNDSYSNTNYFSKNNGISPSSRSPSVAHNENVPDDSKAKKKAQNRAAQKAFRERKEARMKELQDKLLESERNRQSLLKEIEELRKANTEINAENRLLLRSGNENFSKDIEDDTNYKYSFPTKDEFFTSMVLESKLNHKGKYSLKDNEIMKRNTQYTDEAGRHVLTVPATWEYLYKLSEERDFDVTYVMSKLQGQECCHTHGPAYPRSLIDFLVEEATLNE
Description: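 Universal 'all 10-mer' protein binding microarrays (Agilent AMADID 015681) probed with GST-tagged S. cerevisiae TFs (full-length or DBD) made by in vitro transcription/translation (PURExpress), about 100-200 nM. Bound TF was detected with fluorescent anti-GST. Each ungapped 8-mer (which stands for itself and its reverse complement) is scored by the PBM enrichment score (E-score), a modified Wilcoxon-Mann-Whitney statistic from -0.5 to +0.5, computed with the Universal PBM Analysis Suite. Scale: above 0.35 generally sequence-specific binding.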

| Sequence | PBM E-score |
| --- | --- |
| AAACGATA | 0.0765 |
| CTAATTAA | 0.135 |
| ACGGCTAT | -0.0939 |
| TCAGCGCA | -0.216 |
| GTAGCCGA | -0.114 |
| GCACTAAA | 0.179 |
| ACTATTAG | 0.136 |
| CATAATCC | 0.0889 |
| AACTAAAA | 0.148 |
| AGGTATAA | 0.0868 |
| ATTATTAG | 0.259 |
| CTCGTCGA | -0.0244 |
| ATCTACTA | 0.185 |
| CATTTTCC | 0.193 |
| GACAAATC | 0.175 |
| AAGTCGAA | -0.0326 |
| ATTATAAG | 0.0886 |
| ATTATTTC | 0.302 |
| CCGCGGCA | 0.135 |
| ATGAATGG | 0.268 |
| ACAGAAAC | 0.285 |
| TTATGAAA | 0.204 |
| CATATTGA | 0.0743 |
| CAAGTACA | -0.0722 |
| TGAGTAAA | 0.161 |
| ATTTCATC | 0.269 |

| Sequence | PBM E-score |
| --- | --- |
| GCGACAAA | 0.0655 |
| CGCCAACC | -0.193 |
| AAAAATAG | 0.225 |
| CCAAAATA | 0.211 |
| GAAAGAGA | 0.0574 |
| AATTACTG | 0.218 |
| CTAGTCAA | -0.0259 |
| CCCTGGCC | -0.333 |
| CGATAGAA | 0.0788 |
| AGTCCTAC | -0.125 |
| AACTGATT | -0.0243 |
| GTATTAAA | 0.141 |
| ATTGTATA | 0.298 |
| GTTATTAA | 0.262 |
| TATCAAAA | 0.23 |
| ATTGAGCA | 0.105 |
| CACAACTA | 0.262 |
| CGTTAGTA | 0.241 |
| AATATCAT | 0.277 |
| CTTGAAAA | 0.161 |
| GAACATAA | 0.134 |
| AAAATAAA | 0.204 |
| ATAGAAAA | 0.217 |
| CTAATTGA | 0.0727 |
| GCAAAAGC | 0.0339 |
| GCTTGGAC | -0.0766 |

| Sequence | PBM E-score |
| --- | --- |
| AACTTGCA | 0.108 |
| CTCCTACC | -0.275 |
| GCCAAGTA | -0.0708 |
| GTCGGGTA | 0.0387 |
| AGTTGATC | 0.0597 |
| CTTGTTTA | 0.0644 |
| CACTGCTA | 0.025 |
| CCTTAAAG | 0.06 |
| ATTTCATA | 0.239 |
| ATGCATTC | 0.0938 |
| CAAAAATA | 0.332 |
| CGTGCGAG | -0.0121 |
| CCTTTGGA | -0.218 |
| GTATGAAA | 0.29 |
| GACTCATC | -0.108 |
| CGGATGAG | -0.0331 |
| ATTACACA | 0.255 |
| AAATATAT | 0.285 |
| CCATCTAG | -0.112 |
| AAGAATTG | 0.171 |
| ATTACGAG | 0.228 |
| CGCGACAA | 0.272 |
| CCAACTCC | 0.117 |
| TATCTCAA | 0.256 |
| GGTGGCGA | -0.0578 |
| ATTTGTAG | 0.117 |

| Sequence | PBM E-score |
| --- | --- |
| AAACCACC | 0.0609 |
| ACACGTAA | 0.217 |
| TGATATAA | 0.108 |
| ACGGAGGG | -0.139 |
| GATTAAGA | 0.193 |
| AGTTTCGG | 0.0851 |
| AACGACAT | 0.202 |
| ATTACTGA | 0.154 |
| AATCGACA | 0.258 |
| TCAAACCA | 0.165 |
| AACAAAGT | 0.221 |
| TGATAACA | 0.258 |
| ACTTGGGC | -0.119 |
| CTTAGTCA | 0.373 |
| ATAATAGA | 0.184 |
| GTAAGCAA | 0.27 |
| GTGAGTAA | 0.154 |
| ACGAAGAT | 0.0321 |
| TTATTAAA | 0.34 |
| CGTGACAG | -0.154 |
| CTTCGTAA | 0.141 |
| AGGATTGA | 0.129 |
| AATAGATC | 0.08 |
| ATATGCGG | 0.0287 |
| AATAGTAT | 0.229 |
| CGTAATTA | 0.335 |

| Sequence | PBM E-score |
| --- | --- |
| ATGACAAG | -0.0324 |
| AATGCGCG | 0.178 |
| CTCCAACA | 0.141 |
| ACAGCCAT | -0.0294 |
| CCATATGA | 0.00159 |
| AATCGCGA | 0.255 |
| AAGAGTAA | 0.0872 |
| GTCCATAA | -0.0433 |
| ATTAGTCG | 0.12 |
| GCATATGA | 0.214 |
| ATTTAGTA | 0.289 |
| ATATATGC | 0.224 |
| CGTGAACC | -0.157 |
| ATTGTTAA | 0.17 |
| ACATTCTG | -0.0885 |
| GAGTAATC | 0.103 |
| ATTTAATG | 0.282 |
| ACGCGCAC | -0.015 |
| CGGCAGAA | 0.124 |
| GCTCTCCA | -0.215 |
| CTACTTCA | -0.0894 |
| TCGATTAA | 0.308 |
| ATTATTTA | 0.289 |
| AATATCTG | 0.084 |
| CGCGTAAG | 0.158 |
| ACGGCAAA | 0.134 |

| Sequence | PBM E-score |
| --- | --- |
| AGCAAAGC | 0.0118 |
| CAATATCA | 0.167 |
| AGTACGTG | -0.0755 |
| GAACGGAA | 0.0365 |
| TCTAATCA | 0.185 |
| CATAGAAA | 0.268 |
| CGAACAAA | 0.303 |
| AACAATAC | 0.0469 |
| CGCAGGTA | -0.116 |
| AGTGAGTG | -0.0641 |
| AAGATGAT | 0.0727 |
| CCCATTGA | -0.0177 |
| GTATCAAA | 0.187 |
| CACATACA | -0.0173 |
| ATTACTGG | -0.0154 |
| CACCACGG | -0.366 |
| ATACATAT | 0.286 |
| CCAACAGC | 0.0293 |
| CCCACACA | -0.0183 |
| CGAACTTA | 0.0175 |
| AATACAAA | 0.259 |
| AATATTCT | 0.133 |
| GTAATTTA | 0.238 |
| AAATTAAC | 0.136 |
| GCGGAAAA | 0.245 |
| AATACGTA | 0.296 |

| Sequence | PBM E-score |
| --- | --- |
| ACCCTATA | -0.084 |
| ACGCGAGT | 0.087 |
| GGCTTGAA | 0.0362 |
| GGTAGTCA | -0.176 |
| GGCTACGA | -0.0605 |
| TGGTAGAA | -0.0125 |
| GCCTAACC | -0.151 |
| CCAATATA | 0.0353 |
| AAGTCATC | -0.0947 |
| GGCAGTCA | -0.11 |
| AACAACTA | 0.0618 |
| ACAATTTA | 0.193 |
| CTTCATTA | 0.242 |
| ATAAAACG | 0.206 |
| TCGTAGAA | -0.0144 |
| GATATATA | 0.271 |
| CAATCAAA | 0.0584 |
| ACAAGAAT | 0.1 |
| AGAAATTG | 0.266 |
| ATGCGCAT | 0.315 |
